# According to PubChem BioAssay AID1069 (NMMLSC, 2008):
# Calls of active or inactive are those of the source.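 Rule for the calls: active = high combined rank on largest and smallest cell-count-weighted shift across three tests, rank score above 45, floors 50 and 25 (some results past the limit were not filed as active); inactive = the rest.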
# Test: LNCaP granularity increase inducers, single-point recheck – cell-based, side scatter shift, flow cytometry, confirmation (AID 1069);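 note: LNCaP human prostate cancer cells in low-serum medium with charcoal-stripped FBS; percent of cells with raised granularity gated so DMSO controls show 10%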
# Settings: LNCaP differentiation, 4 d, at 100 µM, stronger effect = higher value
row,Structure (SMILES),side scatter shift
1,Cc1oc(-c2ccc(Cl)cc2)nc1CN1CCCC(C(=O)NCc2ccco2)C1 (centres undefined),22.2% (inactive)
2,CCOC(=O)c1c(NCc2ccc3c(c2)OCO3)c2ccccc2[nH]c1=O,12.8% (inactive)
3,Cn1nc(-c2ccc(Cl)cc2)c2cc(C(=O)NCCCN3CCCC3)sc21,31.6% (active)
4,CCOC(=O)CSc1nnc(CNC(=O)c2ccccc2OC)n1-c1ccc(OC)cc1,11.3% (inactive)
5,Cn1c(=O)cc(SCC(=O)NCCCN2CCN(c3ccc(F)cc3)CC2)c2ccccc21,46.7% (inactive)
6,Cc1cc(NC(=O)CSc2nnc(Cn3c(=O)sc4ccccc43)n2-c2ccccc2C)no1,26.5% (inactive)
7,COc1ccccc1N1CCN(C(=O)CCn2c(=O)[nH]c3ccsc3c2=O)CC1,19.4% (inactive)

# Same assay, conditions: LNCaP differentiation, 4 d, side scatter shift, at 10 µM, stronger effect = higher value
row,Structure (SMILES),side scatter shift
1,Cc1cc(N2CCC(N(C)C3CCCC3)CC2)nc2cc(O)ccc12,22.5%
2,Cc1ccc(Nc2cc(=O)n(C3CCCCC3)c(=O)[nH]2)cc1C,10.6%
3,CCOC(=O)C1CCN(S(=O)(=O)c2ccc(-c3nc4ccccc4s3)s2)CC1,7.85%
4,Cc1ccccc1-c1nc(CN2CCCC(C(=O)NCc3cccnc3)C2)c(C)o1 (centres undefined),7.35%
5,COc1ccccc1N1CCN(Cc2cc(Br)c(O)c3ncccc23)CC1,17.4%
6,COC(=O)c1ccccc1S(=O)(=O)N(Cc1cc2cc3c(cc2[nH]c1=O)OCO3)C1CCCCC1,8.05%
7,CCOC(=O)C1CCN(c2nc3ccccc3nc2C(C#N)C(=O)OCCOC)CC1 (centres undefined),3.1%
8,COc1ccc(Nc2nc(N3CCCC3)c3ccccc3n2)cc1,21.6%
9,Cc1cc(N2CCN(C)CC2)nc2ccc(NC(=O)c3ccc4c(c3)OCO4)cc12,24.6%
10,COc1ccc(/C=N/c2nc3ccccc3n2C)cc1OC,6.6%
11,Cc1ccccc1CN1CCN(CC(=O)NCCCN2CCN(c3ccc(F)cc3)CC2)C1=O,5.15%
12,CCSc1nnc(Cn2c(=O)sc3ccccc32)n1-c1ccccc1C,9.7%
13,COc1ccc(CCNC(=O)C2CCN(Cc3nc(-c4ccccc4C)oc3C)CC2)cc1OC,20%
14,CCOC(=O)c1c(C)[nH]c(C(=O)COC(=O)C2CC2C)c1C (centres undefined),44.6%
15,CCCCCn1c(=N)n(CC(O)COc2ccccc2OC)c2ccccc21 (centres undefined),25.1%
16,COc1ccc(N2CCN(CCCNC(=O)c3cc4sccc4n3C)CC2)cc1,6.5%
17,Cn1c(=O)cc(OCC(=O)NCCCN2CCN(c3ccccc3F)CC2)c2ccccc21,4.5%
18,Cc1cc(NC(=O)c2noc3c2CCc2ccccc2-3)n(-c2ccccc2)n1,12.4%
19,COc1ccc(N2CCN(CCCNC(=O)CC3Oc4ccc(C)cc4NC3=O)CC2)cc1 (centres undefined),9.05%

row,Structure (SMILES),side scatter shift
1,COC(=O)c1cc2oc3ccccc3c2n1CC(=O)Nc1ccccc1OC,8.8%
2,CCc1ccc(-c2nc(CN3CCC(C(=O)NCc4ccccc4OC)CC3)c(C)o2)cc1,14.5%
3,COc1ccc(CCn2c(=N)c(C(=O)NCc3ccco3)cc3c(=O)n4ccccc4nc32)cc1,4.85%
4,CCOc1cccc2cc(-c3cn4cc(C)ccc4n3)c(=O)oc12,2.1%
5,O=C(CN1CCC(n2nnc3cc(F)ccc32)CC1)Nc1ccc2c(c1)CCC2,1.9%
6,Cc1nn(Cc2ccc(F)cc2)c(C)c1NC(=O)c1cc(-c2ccc3c(c2)OCO3)on1,1.1%
7,Cc1oc(-c2ccc(Cl)cc2)nc1CN1CCCC(C(=O)NCc2cccnc2)C1 (centres undefined),7.2%
8,CCOC(=O)C1=C(C)Nc2nc(SC)nn2C1c1ccc(C(=O)OC)cc1 (centres undefined),7.15%
9,COC(=O)c1ccccc1NC(=O)CN1CCC(n2nnc3cc(F)ccc32)CC1,6.9%
10,CN(C)c1ccc(CNC2CC(C)(C)NC(C)(C)C2)cc1,10.6%
11,Cc1sc(CO)c(Sc2ccccc2)c1C(=O)O,2.85%
12,Cc1oc(-c2ccc(Cl)cc2)nc1CN1CCCC(C(=O)NCc2ccco2)C1 (centres undefined),12.7%
13,CCOC(=O)c1c(NCc2ccc3c(c2)OCO3)c2ccccc2[nH]c1=O,4.75%
14,Cn1nc(-c2ccc(Cl)cc2)c2cc(C(=O)NCCCN3CCCC3)sc21,66.5%
15,CCOC(=O)CSc1nnc(CNC(=O)c2ccccc2OC)n1-c1ccc(OC)cc1,4.3%
16,Cn1c(=O)cc(SCC(=O)NCCCN2CCN(c3ccc(F)cc3)CC2)c2ccccc21,8.35%
17,Cc1cc(NC(=O)CSc2nnc(Cn3c(=O)sc4ccccc43)n2-c2ccccc2C)no1,8.25%
18,COc1ccccc1N1CCN(C(=O)CCn2c(=O)[nH]c3ccsc3c2=O)CC1,1.7%
